Source: the supplement of paper PMC4466140

B1: unnamed (peptide)
chain: AAAPKHAPPPVPNET

Molecular target: AgAbp1
Assay: SPOT peptide array binding signal intensity (averaged, normalized) (arbitrary units (background-subtracted, floor 0; scale differs between SH3 domains)); higher = stronger binding of the SH3 domain to the peptide
In short: (§1)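 GST-fused SH3 domains, from four yeast species, were produced in E. coli BL21(DE3) and captured on glutathione Sepharose. Membranes of cellulose carrying synthetic 15-mer peptides, in which cysteines had been replaced by serines, were exposed to each domain at 10 μg/ml overnight at 4°C in TBS-based blocking buffer. After anti-GST antibody, an HRP anti-mouse secondary and luminol, spots were imaged and quantified using Genespotter. Binding signal is normalized and background-subtracted spot intensity, averaged over replicates, in arbitrary units that differ between domains.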

Binder	SPOT peptide array binding signal intensity
B1	≤ 0

Molecular target: AgBbc1
Assay: as above
In short: as §1

Binder	SPOT peptide array binding signal intensity
B1	≤ 0

Molecular target: AgBem1-D1
Assay: as above
In short: as §1

Binder	SPOT peptide array binding signal intensity
B1	≤ 0

Molecular target: AgBzz1-D1
Assay: as above
In short: as §1

Binder	SPOT peptide array binding signal intensity
B1	96

Molecular target: AgBzz1-D2
Assay: as above
In short: as §1

Binder	SPOT peptide array binding signal intensity
B1	≤ 0

Molecular target: AgCyk3
Assay: as above
In short: as §1

Binder	SPOT peptide array binding signal intensity
B1	≤ 0

Molecular target: AgFus1
Assay: as above
In short: as §1

Binder	SPOT peptide array binding signal intensity
B1	≤ 0

Molecular target: AgHof1
Assay: as above
In short: as §1

Binder	SPOT peptide array binding signal intensity
B1	≤ 0

Molecular target: AgHse1
Assay: as above
In short: as §1

Binder	SPOT peptide array binding signal intensity
B1	≤ 0

Molecular target: AgLsb1
Assay: as above
In short: as §1

Binder	SPOT peptide array binding signal intensity
B1	≤ 0

Molecular target: AgLsb4
Assay: as above
In short: as §1

Binder	SPOT peptide array binding signal intensity
B1	≤ 0

Molecular target: AgMyo5
Assay: as above
In short: as §1

Binder	SPOT peptide array binding signal intensity
B1	2020

Molecular target: AgNbp2
Assay: as above
In short: as §1

Binder	SPOT peptide array binding signal intensity
B1	≤ 0

Molecular target: AgRvs167
Assay: as above
In short: as §1

Binder	SPOT peptide array binding signal intensity
B1	≤ 0

Molecular target: AgSho1
Assay: as above
In short: as §1

Binder	SPOT peptide array binding signal intensity
B1	≤ 0

Molecular target: AgSla1-D1-D2
Assay: as above
In short: as §1

Binder	SPOT peptide array binding signal intensity
B1	≤ 0

Molecular target: AgSla1-D3
Assay: as above
In short: as §1

Binder	SPOT peptide array binding signal intensity
B1	11

Molecular target: CaAbp1-D1
Assay: as above
In short: as §1

Binder	SPOT peptide array binding signal intensity
B1	≤ 0

Molecular target: CaAbp1-D2
Assay: as above
In short: as §1

Binder	SPOT peptide array binding signal intensity
B1	≤ 0

Molecular target: CaBbc1
Assay: as above
In short: as §1

Binder	SPOT peptide array binding signal intensity
B1	≤ 0

Molecular target: CaBem1-D1
Assay: as above
In short: as §1

Binder	SPOT peptide array binding signal intensity
B1	≤ 0

Molecular target: CaBzz1-D1
Assay: as above
In short: as §1

Binder	SPOT peptide array binding signal intensity
B1	1240

Molecular target: CaBzz1-D2
Assay: as above
In short: as §1

Binder	SPOT peptide array binding signal intensity
B1	66.8

Molecular target: CaCyk3
Assay: as above
In short: as §1

Binder	SPOT peptide array binding signal intensity
B1	≤ 0

Molecular target: CaFus1
Assay: as above
In short: as §1

Binder	SPOT peptide array binding signal intensity
B1	≤ 0

Molecular target: CaHof1
Assay: as above
In short: as §1

Binder	SPOT peptide array binding signal intensity
B1	≤ 0

Molecular target: CaHse1
Assay: as above
In short: as §1

Binder	SPOT peptide array binding signal intensity
B1	≤ 0

Molecular target: CaLsb1
Assay: as above
In short: as §1

Binder	SPOT peptide array binding signal intensity
B1	≤ 0

Molecular target: CaLsb4
Assay: as above
In short: as §1

Binder	SPOT peptide array binding signal intensity
B1	≤ 0

Molecular target: CaMyo5
Assay: as above
In short: as §1

Binder	SPOT peptide array binding signal intensity
B1	795

Molecular target: CaNbp2
Assay: as above
In short: as §1

Binder	SPOT peptide array binding signal intensity
B1	≤ 0

Molecular target: CaRvs167
Assay: as above
In short: as §1

Binder	SPOT peptide array binding signal intensity
B1	≤ 0

Molecular target: CaRvs167-3
Assay: as above
In short: as §1

Binder	SPOT peptide array binding signal intensity
B1	0.5

Molecular target: CaSho1
Assay: as above
In short: as §1

Binder	SPOT peptide array binding signal intensity
B1	≤ 0

Molecular target: CaSla1-D1-D2
Assay: as above
In short: as §1

Binder	SPOT peptide array binding signal intensity
B1	≤ 0

Molecular target: CaSla1-D3
Assay: as above
In short: as §1

Binder	SPOT peptide array binding signal intensity
B1	≤ 0

Molecular target: ScAbp1
Assay: as above
In short: as §1

Binder	SPOT peptide array binding signal intensity
B1	≤ 0
